“And” between values parts separate entries of the source, which are not always exact repeats. Identical values can stand only once. About 83,000 compounds went through this panel and 20% of them were active in at least one assay; those are over-represented in the sample as a whole.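 The test compound was applied at a single concentration to cells in 96-well plates for 48 hours, and percent growth was recorded.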 The source made the active and inactive calls. Rule for the calls: active = growth percent below 10; inactive = the rest.
system: MDA-MB-468 breast; assay: NCI-60 one-dose screen, 48 h (100 = growth as untreated, 0 = no growth, -100 = all killed); conditions: 10 µM unless noted

| Compound | growth |
| --- | --- |
| Cc1ccc(/C=C2\CN(Cc3cn(CCNc4ccnc5cc(Cl)ccc45)nn3)C/C(=C\c3ccc(C)cc3)C2=O)cc1 | -31.1% (active) |
| COc1ccc(-c2nc(-c3nc4ccc(C)cc4[nH]3)cc3c2[nH]c2ccccc23)cc1 | 48.8% (inactive) |
| O=C(Nc1ccc(NS(=O)(=O)c2ccc(F)cc2)cc1)C12CC3CC(CC(C3)C1)C2 | 96.5% (inactive) |
| Cc1c2cnccc2c(C)c2c1c1cc(C3OCCCO3)ccc1n2C | -34% (active) |
| COc1cc(-c2nc(-c3nnc(-c4ccc(F)c(Cl)c4)o3)c3ccccn23)cc(OC)c1OC | 52.5% (inactive) |
| COc1ccc(C2c3ccc4ccccc4c3Oc3ncnc(N)c32)cc1 (stereo not given) | 86.6% (inactive) |
| CN(C)S(=O)(=O)n1cnc([C@@H]2[C@@H]3C(=O)OC[C@@H]3C[C@]23N=CN(Cc2ccccc2)C3=O)c1 | 97.2% (inactive) |
| COc1ccc2c(c1)CCCC21C(=O)Nc2ccccc21 (stereo not given) | 103% (inactive) |
| COc1cc(C(=O)NNC(=O)c2ccccc2O)cc(OC)c1OC | 103% (inactive) |
| COc1cc(C(=O)/C=C/c2cc(C(=O)c3cc(OC)c(OC)c(OC)c3)ccc2OC)ccc1N | -44.7% (active) |
| N=C(N)c1ccc(-c2ccc(-c3cc(Cl)cc(Cl)c3)o2)nc1 | -73.9% (active) |
| COc1ccc(C(=O)Nc2nc(-c3ccc(Cl)cc3)cs2)cc1 | 95.9% (inactive) |
| COc1ccccc1/C=C/C(=O)/C=C/c1ccccc1O | -56.1% (active) |
| O=C(NCCCNC(=O)OCc1ccc2cccc(O)c2n1)OCc1ccc2cccc(O)c2n1 | 11.3% (inactive) |
| CC1=NC2=Nn3c(c4cnn(-c5ccccc5)c4n/c3=N\N)NN2C(c2ccccc2)=C1 | 73.9% (inactive) |
| COc1cc(Cn2cc3c(c2)-c2onc(CN4CCCC4)c2CC3)cc(OC)c1OC | 82.7% (inactive) |
| C1CN(CC2CCC(CN3CCOCC3)O2)CCO1 (stereo not given) | 102% (inactive) |
| O=C(Nc1c2ccccc2nc2ccccc12)c1ccccc1CN1C(=O)c2ccccc2C1=O | 0.8% (active) |
| ON=C1CCCCCCCC1 | 102% (inactive) and 107% (inactive) |
| O=C(CCCN1C(=O)/C(=C/c2ccccc2F)SC1=S)N1CCOCC1 | 55.7% (inactive) |

| Compound | growth |
| --- | --- |
| O=S1(=O)NCCN1CCNc1nccc(-c2c(-c3cccc(O)c3)nc3sccn23)n1 | 96.8% (inactive) |
| O=c1[nH]nc(SC2CCCCC2)c(=O)[nH]1 | 116% (inactive) |
| Cc1ccc(C(C)C)cc1NC(=O)Nc1ccc([N+](=O)[O-])cc1 | 4.03% (active) |
| COc1cc(Cn2ncc3ccc(NC(=O)c4cc5ccccc5oc4=N)cc32)cc(OC)c1OC | 36.8% (inactive) |
| Cc1ccsc1/C=C/C1=NCCCN1C | 92.4% (inactive) |
| CN1CCN(c2nc(Nc3ccc(O)cc3)nc3ccccc23)CC1 | 75.2% (inactive) |
| O=C(/C=C/c1cccs1)c1ccc(Cl)nc1 | 103% (inactive) |
| COc1ccc2oc(-c3ccc(Cl)cc3)c(N3CCN(C)CC3)c2c1 | -53.5% (active) |
| C=C1C(=O)O[C@H]2[C@H]1CC/C(Cn1cc(-c3cc(C(F)(F)F)cc(C(F)(F)F)c3)nn1)=C\CC[C@@]1(C)O[C@@H]21 | -56.7% (active) |
| N=C(N)c1ccc(-c2ccc(-c3cc(Cl)cc(Cl)c3)s2)nc1 | 15.7% (inactive) |
| COc1ccc(OC)c(-c2c(C#N)c(-c3cccs3)nc3c2c(-c2ccccc2)nn3-c2ccccc2)c1 | 104% (inactive) |
| COc1ccc(-c2nc3sccn3c2-c2cc(-c3cc(OC)c(OC)c(OC)c3)on2)cc1 | 100% (inactive) |
| CN(C)CCNc1cccc2sc3ccc(O)cc3c(=O)c12 | 28.1% (inactive) |
| O=C(N/N=C/c1ccc2c(c1)OCO2)c1ccncc1 | 116% (inactive) and 124% (inactive) |
| COc1cc(N=Cc2sc(Nc3nccs3)nc2O)cc(OC)c1OC | 84.8% (inactive) |
| COc1cc(-c2nc(C(=O)NCC(=O)NO)nn2-c2ccc(Cl)cc2)cc(OC)c1OC | 112% (inactive) |
| COc1cc(NCc2ccccc2O)c2ncccc2c1 | 90.4% (inactive) |
| C[C@@H]1CCCCCCCCC[C@H](O)C(=O)C[C@@H](SC[C@@H](O)C(=O)O)C(=O)O1 | 104% (inactive) |
| COc1cccc(NC2=CC(=O)C(C)=C(C)C2=O)c1 | 25.8% (inactive) |
| O=[N+]([O-])c1cccc(C(c2ccccc2)c2ccccc2)c1 | 93.9% (inactive) |
